Laboratory results from PubChem BioAssay AID1159580 (chemical genetic matrix, 2015).
Among all 5,500 compounds or so, about 2,000 (36%) were called active. Roughly 18% stayed inconclusive and do not appear here. Cut-off read from the data, not from the text of the source: active = normalized growth mostly below about 0.91 (no sharp cut-off); inconclusive = no clear call, values can overlap the other calls; inactive = mostly above about 0.92. Some of the results follow.

Assay: chemical genetic growth profiling, strain panel (AID 1159580);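 note: tested at 20 µM; growth read once vehicle control cultures reached saturation at 30 °C; 1 = growth at the plate median or of vehicle wells; lower values mean less growth of the strain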
Conditions: S. cerevisiae deletion strains, growth OD

Measured: normalized growth

CC(=O)CSc1nnc(-c2ccc(C(C)(C)C)cc2)n1-c1ccc(Cl)cc1
inactive: locus YAR019C, strain CDC15, hits give low values 0.982 | locus YBL105C, strain PKC1, hits give low values 0.974 | locus YBR135W, strain CKS1, hits give low values 0.973 | locus YBR136W, strain MEC1, hits give low values 0.987 | locus YBR160W, strain CDC28, hits give low values 0.976 | locus YDL017W, strain CDC7, hits give low values 0.983 | locus YDL028C, strain MPS1, hits give low values 0.976 | locus YDL101C, strain DUN1, hits give low values 0.974 | locus YDL108W, strain KIN28, hits give low values 0.982 | locus YDL132W, strain cdc53, hits give low values 0.972 | locus YDL214C, strain PRR2, hits give low values 0.959 | locus YDR052C, strain DBF4, hits give low values 0.986 | locus YDR054C, strain cdc34, hits give low values 0.971 | locus YDR226W, strain ADK1, hits give low values 0.973 | locus YDR477W, strain SNF1, hits give low values 0.958 | locus YER123W, strain YCK3, hits give low values 0.953 | locus YER133W, strain GLC7, hits give low values 0.969 | locus YFL009W, strain cdc4, hits give low values 0.977 | locus YFL029C, strain CAK1, hits give low values 0.987 | locus YFR003C, strain YPI1, hits give low values 0.984 | locus YFR019W, strain FAB1, hits give low values 1 | locus YFR028C, strain CDC14, hits give low values 0.977 | locus YGR040W, strain KSS1, hits give low values 0.965 | locus YGR052W, strain FMP48, hits give low values 1.02 | locus YGR092W, strain DBF2, hits give low values 0.987 | locus YHR079C, strain IRE1, hits give low values 0.99 | locus YHR082C, strain KSP1, hits give low values 1.04 | locus YHR205W, strain SCH9, hits give low values 0.976 | locus YIL147C, strain SLN1, hits give low values 0.983 | locus YJL095W, strain BCK1, hits give low values 0.926 | locus YJL128C, strain PBS2, hits give low values 0.927 | locus YJL157C, strain FAR1, hits give low values 0.986 | locus YJR016C, strain ILV3, hits give low values 0.982 | locus YJR066W, strain TOR1 (second series), hits give low values 0.984 | locus YJR066W, strain TOR1, hits give low values 0.972 | locus YKL048C, strain ELM1, hits give low values 0.969 | locus YKL067W, strain YNK1, hits give low values 0.947 | locus YKL101W, strain HSL1, hits give low values 0.973 | locus YKL193C, strain SDS22, hits give low values 0.981 | locus YKL203C, strain TOR2, hits give low values 1.05 | locus YLR113W, strain HOG1, hits give low values 0.914 | locus YLR133W, strain CKI1, hits give low values 0.99 | locus YLR403W, strain SFP1, hits give low values 0.984 | locus YML070W, strain DAK1, hits give low values 0.97 | locus YMR001C, strain CDC5, hits give low values 0.985 | locus YMR205C, strain PFK2 (second series), hits give low values 0.97 | locus YMR277W, strain FCP1, hits give low values 0.978 | locus YNL006W, strain LST8, hits give low values 0.98 | locus YNL020C, strain ARK1, hits give low values 0.999 | locus YNL161W, strain CBK1, hits give low values 0.984 | locus YNL183C, strain NPR1, hits give low values 1.01 | locus YNL207W, strain RIO2, hits give low values 0.988 | locus YNL222W, strain SSU72, hits give low values 0.97 | locus YNL307C, strain MCK1 (second series), hits give low values 0.996 | locus YOL078W, strain AVO1, hits give low values 0.984 | locus YOL136C, strain PFK27, hits give low values 0.983 | locus YOR061W, strain CKA2, hits give low values 0.976 | locus YOR119C, strain RIO1, hits give low values 0.98 | locus YOR231W, strain MKK1, hits give low values 0.97 | locus YOR329C, strain SCD5, hits give low values 0.977 | locus YPL031C, strain PHO85, hits give low values 0.953 | locus YPL153C, strain RAD53, hits give low values 0.972 | locus YPL204W, strain HRR25, hits give low values 0.958 | locus YPL209C, strain IPL1, hits give low values 0.984 | locus YPL256C, strain CLN2, hits give low values 0.918 | locus YPR025C, strain CCL1, hits give low values 0.976 | locus YPR106W, strain ISR1, hits give low values 0.974 | locus YPR111W, strain DBF20, hits give low values 0.965 | strain NNK1, hits give low values 0.997 | strain TSCII, hits give low values 0.99
active: locus YHR030C, strain SLT2, hits give low values 0.797
